The source of these data is ChEMBL document CHEMBL1961873, “Compounds: GSK PKIS; Assays: Nanosyn kinase panel” (2012).

In assay [1] the target is Death-associated protein kinase 1 (Homo sapiens) (UniProt P53355). As to conditions: at 1 µM.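 Also: each value is a mean inhibition figure.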
For assay [2], the target named is T1, Serine/threonine-protein kinase DCLK2 (Homo sapiens) (UniProt Q8N568).
T1 sequence (whole entry): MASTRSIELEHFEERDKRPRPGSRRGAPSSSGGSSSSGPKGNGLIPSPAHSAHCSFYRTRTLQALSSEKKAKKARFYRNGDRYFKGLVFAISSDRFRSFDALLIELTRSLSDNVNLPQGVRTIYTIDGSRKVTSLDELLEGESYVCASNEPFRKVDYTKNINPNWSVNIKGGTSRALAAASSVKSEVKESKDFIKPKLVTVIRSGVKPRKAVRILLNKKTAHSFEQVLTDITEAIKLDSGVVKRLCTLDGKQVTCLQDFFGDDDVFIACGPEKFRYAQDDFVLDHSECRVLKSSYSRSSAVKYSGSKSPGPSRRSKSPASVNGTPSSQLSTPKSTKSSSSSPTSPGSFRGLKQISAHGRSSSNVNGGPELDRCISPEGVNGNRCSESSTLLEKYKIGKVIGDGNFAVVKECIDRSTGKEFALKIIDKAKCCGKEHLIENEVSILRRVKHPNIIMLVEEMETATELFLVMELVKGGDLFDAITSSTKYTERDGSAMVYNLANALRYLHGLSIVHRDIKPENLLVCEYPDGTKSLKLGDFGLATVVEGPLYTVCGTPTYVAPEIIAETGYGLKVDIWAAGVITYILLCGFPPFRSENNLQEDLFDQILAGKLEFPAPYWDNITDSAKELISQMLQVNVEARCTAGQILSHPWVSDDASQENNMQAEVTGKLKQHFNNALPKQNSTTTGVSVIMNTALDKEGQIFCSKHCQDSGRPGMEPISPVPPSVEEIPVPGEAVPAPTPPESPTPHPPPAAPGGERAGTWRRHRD
As to conditions: at 0.1 µM.

In assay [3] the target is MAP kinase-activated protein kinase 2 (Homo sapiens) (UniProt P49137). As to conditions: at 0.1 µM.
Assay [4] has the same target. The settings on record: at 1 µM.
For assay [5], the target named is MAP kinase-activated protein kinase 3 (Homo sapiens) (UniProt Q16644). The settings on record: at 0.1 µM.
Assay [6] has the same target. As to conditions: at 1 µM.
Assay [7] has as its target Serine/threonine-protein kinase MARK1 (Homo sapiens) (UniProt Q9P0L2). The settings on record: at 0.1 µM.
Assay [8] shares this target. The settings on record: at 1 µM.
In assay [9] the target is MAP/microtubule affinity-regulating kinase 3 (Homo sapiens) (UniProt P27448). As to conditions: at 0.1 µM.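 Also: mean percent inhibition of MARK3 kinase activity, measured within the GSK PKIS screening panel.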
The target in assay [10] is T1, Serine/threonine-protein kinase DCLK2 (Homo sapiens). As to conditions: at 1 µM.

SMILES strings stand for the structures.

What is called inhibition is the drop in the measured response relative to a control, in per cent.

Sequence of MAP kinase-activated protein kinase 2 (Homo sapiens) (P49137 whole entry, looked up): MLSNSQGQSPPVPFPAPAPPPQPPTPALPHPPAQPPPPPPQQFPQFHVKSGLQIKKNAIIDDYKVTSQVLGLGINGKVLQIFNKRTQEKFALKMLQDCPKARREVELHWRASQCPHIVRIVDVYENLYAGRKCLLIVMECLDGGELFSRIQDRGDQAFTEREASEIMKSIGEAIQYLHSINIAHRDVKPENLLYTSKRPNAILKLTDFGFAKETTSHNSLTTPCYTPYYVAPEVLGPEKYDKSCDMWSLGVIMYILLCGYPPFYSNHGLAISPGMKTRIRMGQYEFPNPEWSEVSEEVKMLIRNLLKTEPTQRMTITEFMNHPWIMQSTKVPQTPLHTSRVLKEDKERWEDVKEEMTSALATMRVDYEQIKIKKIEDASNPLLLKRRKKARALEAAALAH
Sequence of Death-associated protein kinase 1 (Homo sapiens) (P53355 whole entry, looked up): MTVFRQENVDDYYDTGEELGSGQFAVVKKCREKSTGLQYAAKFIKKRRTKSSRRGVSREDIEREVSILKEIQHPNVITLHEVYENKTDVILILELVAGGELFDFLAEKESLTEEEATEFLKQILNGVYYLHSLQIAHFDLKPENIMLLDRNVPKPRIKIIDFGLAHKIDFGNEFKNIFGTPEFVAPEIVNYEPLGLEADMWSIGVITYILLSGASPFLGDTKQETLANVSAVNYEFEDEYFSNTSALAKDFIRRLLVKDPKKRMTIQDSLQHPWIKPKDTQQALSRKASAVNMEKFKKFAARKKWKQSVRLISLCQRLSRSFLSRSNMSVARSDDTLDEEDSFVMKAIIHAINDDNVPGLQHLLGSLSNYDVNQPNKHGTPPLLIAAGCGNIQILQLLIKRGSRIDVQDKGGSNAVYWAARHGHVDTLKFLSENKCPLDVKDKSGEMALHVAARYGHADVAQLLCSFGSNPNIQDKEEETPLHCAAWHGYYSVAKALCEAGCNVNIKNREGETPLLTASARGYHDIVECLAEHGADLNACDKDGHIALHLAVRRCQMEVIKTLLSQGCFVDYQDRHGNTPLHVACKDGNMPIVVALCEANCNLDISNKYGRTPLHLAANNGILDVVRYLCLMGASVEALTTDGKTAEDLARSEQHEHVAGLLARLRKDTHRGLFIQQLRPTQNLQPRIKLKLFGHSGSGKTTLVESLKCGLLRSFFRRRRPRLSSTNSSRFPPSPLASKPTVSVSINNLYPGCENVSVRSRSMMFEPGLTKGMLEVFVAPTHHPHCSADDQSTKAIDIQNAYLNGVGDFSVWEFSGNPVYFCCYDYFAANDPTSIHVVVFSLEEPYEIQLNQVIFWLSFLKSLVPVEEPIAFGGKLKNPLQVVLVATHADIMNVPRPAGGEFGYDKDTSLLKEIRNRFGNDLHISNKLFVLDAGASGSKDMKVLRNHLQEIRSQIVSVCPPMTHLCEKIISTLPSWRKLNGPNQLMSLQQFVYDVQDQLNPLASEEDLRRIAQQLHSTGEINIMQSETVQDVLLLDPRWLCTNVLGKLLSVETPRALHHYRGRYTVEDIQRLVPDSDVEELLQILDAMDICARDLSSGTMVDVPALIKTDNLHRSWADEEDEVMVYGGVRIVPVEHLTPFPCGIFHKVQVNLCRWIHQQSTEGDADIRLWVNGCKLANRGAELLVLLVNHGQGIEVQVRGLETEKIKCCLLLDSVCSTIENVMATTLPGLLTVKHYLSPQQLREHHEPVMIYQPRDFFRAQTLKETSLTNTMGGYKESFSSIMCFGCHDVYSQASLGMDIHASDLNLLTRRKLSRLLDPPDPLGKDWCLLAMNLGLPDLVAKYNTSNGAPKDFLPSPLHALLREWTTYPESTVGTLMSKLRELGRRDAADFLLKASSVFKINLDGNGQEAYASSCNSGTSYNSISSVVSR
Sequence of MAP kinase-activated protein kinase 3 (Homo sapiens) (Q16644 whole entry, looked up): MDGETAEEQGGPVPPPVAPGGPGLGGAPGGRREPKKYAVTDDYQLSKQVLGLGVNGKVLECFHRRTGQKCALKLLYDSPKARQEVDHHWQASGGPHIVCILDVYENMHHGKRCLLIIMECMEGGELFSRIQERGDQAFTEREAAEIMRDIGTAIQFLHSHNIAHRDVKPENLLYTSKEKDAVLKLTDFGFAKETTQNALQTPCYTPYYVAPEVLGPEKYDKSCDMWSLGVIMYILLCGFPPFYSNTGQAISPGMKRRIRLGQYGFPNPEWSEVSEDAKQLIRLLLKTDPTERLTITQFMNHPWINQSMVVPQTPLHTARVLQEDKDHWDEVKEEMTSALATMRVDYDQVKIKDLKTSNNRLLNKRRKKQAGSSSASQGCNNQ
Sequence of Serine/threonine-protein kinase MARK1 (Homo sapiens) (Q9P0L2 whole entry, looked up): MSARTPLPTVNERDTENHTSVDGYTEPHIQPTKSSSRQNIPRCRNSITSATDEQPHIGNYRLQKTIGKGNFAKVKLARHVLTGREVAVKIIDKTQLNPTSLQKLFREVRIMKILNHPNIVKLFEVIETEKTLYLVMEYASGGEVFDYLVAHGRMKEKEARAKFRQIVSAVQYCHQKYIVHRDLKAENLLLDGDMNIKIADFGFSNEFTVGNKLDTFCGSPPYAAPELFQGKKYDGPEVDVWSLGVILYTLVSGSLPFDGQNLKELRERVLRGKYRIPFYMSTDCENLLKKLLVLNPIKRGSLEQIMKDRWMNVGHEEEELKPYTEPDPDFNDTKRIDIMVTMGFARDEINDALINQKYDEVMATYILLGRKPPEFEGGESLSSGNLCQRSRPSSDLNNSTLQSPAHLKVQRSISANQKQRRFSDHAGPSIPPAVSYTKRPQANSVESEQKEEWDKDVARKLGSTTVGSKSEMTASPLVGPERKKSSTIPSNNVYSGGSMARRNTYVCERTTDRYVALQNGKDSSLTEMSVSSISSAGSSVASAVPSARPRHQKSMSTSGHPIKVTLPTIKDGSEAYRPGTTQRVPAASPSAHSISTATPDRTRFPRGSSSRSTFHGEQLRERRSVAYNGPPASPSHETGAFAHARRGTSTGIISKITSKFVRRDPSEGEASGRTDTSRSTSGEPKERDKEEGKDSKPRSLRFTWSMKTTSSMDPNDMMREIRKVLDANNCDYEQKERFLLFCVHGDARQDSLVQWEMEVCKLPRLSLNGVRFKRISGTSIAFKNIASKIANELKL
Sequence of MAP/microtubule affinity-regulating kinase 3 (Homo sapiens) (P27448 whole entry, looked up): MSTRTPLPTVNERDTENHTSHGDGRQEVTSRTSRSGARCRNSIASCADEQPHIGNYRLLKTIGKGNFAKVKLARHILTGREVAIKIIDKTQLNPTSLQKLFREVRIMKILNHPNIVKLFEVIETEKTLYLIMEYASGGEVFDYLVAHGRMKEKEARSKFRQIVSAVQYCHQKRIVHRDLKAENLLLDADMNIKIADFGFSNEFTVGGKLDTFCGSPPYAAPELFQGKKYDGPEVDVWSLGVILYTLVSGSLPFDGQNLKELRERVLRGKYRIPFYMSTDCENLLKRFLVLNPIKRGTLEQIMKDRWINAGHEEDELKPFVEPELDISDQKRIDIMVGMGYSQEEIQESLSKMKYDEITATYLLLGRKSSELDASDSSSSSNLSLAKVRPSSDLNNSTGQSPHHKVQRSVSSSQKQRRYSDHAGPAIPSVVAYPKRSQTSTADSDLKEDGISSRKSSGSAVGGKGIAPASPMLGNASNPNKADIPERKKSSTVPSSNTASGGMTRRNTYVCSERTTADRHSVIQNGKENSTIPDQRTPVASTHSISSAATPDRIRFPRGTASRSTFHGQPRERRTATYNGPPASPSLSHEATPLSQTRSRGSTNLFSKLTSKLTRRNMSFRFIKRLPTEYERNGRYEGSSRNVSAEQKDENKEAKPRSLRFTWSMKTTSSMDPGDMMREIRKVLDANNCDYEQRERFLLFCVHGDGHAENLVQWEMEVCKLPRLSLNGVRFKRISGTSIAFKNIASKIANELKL

On to `CC(C)=Cc1cccc2c1/C(=N/Nc1ccc(S(N)(=O)=O)cc1)C(=O)N2`, for which the inhibition in [1] stood at 10.2%; in assay [2], 0.25%; in assay [3], 3.53%; in [4] it was 3.71%; in assay [5], 7.64%; in [6], 7.15%. Besides, the inhibition worked out at 2.11% in [7], 24.8% in assay [8] and 2.08% in assay [9].
As for `CC1=C(C(=O)Nc2ccc3[nH]ncc3c2)C(c2ccc(Cl)c(Cl)c2)CC(=O)N1` (centres undefined), the inhibition was -1.58% in assay [1]; 0.32% in assay [10]; 0.89% in [3]; -0.26% in assay [4]; 2.5% in [5]; 1.83% in [6]. Moreover, the figures for the inhibition in assay [7], in [8] and in [9] were 0.33%, 5.92% and 2.97%, respectively.
As to `Cc1cccc(-c2n[nH]cc2-c2ccc3ncccc3n2)n1`, the inhibition in [1] is 0.85%; in assay [10] it was -5.57%; in assay [3] it was 0.61%; in assay [4] it was -0.07%; in assay [5], 0.58%; in assay [6], 2.89%. The inhibition is 1% in assay [7], 1.95% in [8] and -0.37% in [9].
`Fc1cccc(COc2ccc(Nc3ncnc4cc(-c5ccc[nH]5)sc34)cc2Cl)c1`: the inhibition was -2.65% in assay [1]; -2.61% in assay [2]; -0.38% in assay [3]; -0.64% in assay [4]; 0.31% in assay [5]; -0.26% in assay [6]. Moreover, the inhibition in assay [7] is 1.53%; in assay [8] it was 2.14%; in assay [9], -1.42%.
As for `N#Cc1c(NC(=O)c2cccc3ccccc23)sc2c1CCCC2`, the inhibition came out at 9.29% in assay [1]; 0.23% in [2]; 0.08% in assay [10]; 4.07% in [3]; 3.83% in assay [4]; 8.24% in assay [5]. Further, the inhibition in assay [6] turned out to be 8.43%; in [7], 3.26%; in [8], 3.28%; in assay [9], 2.5%.
As to `NS(=O)(=O)c1ccc(N/N=C2\C(=O)Nc3ccc(C(=O)NCCc4c[nH]cn4)cc32)cc1`, the inhibition in [1] was found to be 12.4%; in [2], 1.45%; in [10], 0.59%; in assay [3], 2.48%; in [4], 2.03%; in [5], 3.95%. The inhibition in assay [6] was determined as 3.57%; in assay [7], 16%; in assay [8] it was 61.4%; in assay [9], 8.6%.
For `COc1ccc(-c2coc3ncnc(N)c23)cc1`, the inhibition in assay [1] was 12.9%; in assay [2], 0.87%; in [10], -0.02%; in assay [3], 3.78%; in [4], 4.6%; in assay [5] it was 10.7%. Moreover, the inhibition in assay [6] worked out at 11.6%; in assay [7] it was 4.41%; in assay [8], 3.73%; in assay [9], 5.6%.
For the compound `CC1=C(C(=O)Nc2ccc3[nH]ncc3c2)C(c2ccc(F)cc2)NC(=O)N1` (centres undefined), the inhibition in assay [1] is 1.59%; in assay [2] it was 1.36%; in assay [10], -0.03%; in [3], 1.48%; in assay [4], 1.87%; in assay [5] it was 1.46%. For the same compound, the inhibition in assay [6] was 1.05%; in [7], 2.81%; in [8], 9.5%; in [9], 0.23%.
On to `Cc1ccc(C(=O)NC2CCCCC2)cc1-c1ccc(C(=O)NCC2CC2)cc1`, for which the inhibition in [1] turned out to be 5.32%; in assay [2], 3.45%; in assay [3], 0.37%; in [4], 0.95%; in assay [5], 1.78%; in [6], 4.53%. Further, the inhibition worked out at 1.97% in assay [7], 0.65% in [8] and 3.7% in assay [9].
For the compound `NC(=O)c1ccc(-c2nc(-c3ccccn3)c(-c3ccc4c(c3)OCO4)[nH]2)cc1`, the inhibition in [1] was 2.62%; in assay [2], -0.58%; in assay [10], -8.11%; in [3], 1.1%; in [4], 0.74%; in assay [5], 3.61%. In addition, the inhibition turned out to be 5.05% in [6], 1.86% in assay [7], 3.27% in [8] and 2.26% in assay [9].
`CC(=O)Nc1cccc(C#Cc2cncnc2Nc2ccc(OCc3cccc(F)c3)c(Cl)c2)n1`: the inhibition in assay [1] amounted to 7.63%; in [2], 5.73%; in [10], 7.65%; in [3], 2.15%; in assay [4], 2.54%; in [5], 5.56%. For the same compound, the inhibition in assay [6] came out at 5.33%; in [7] it was 1.05%; in assay [8] it was 1.12%; in assay [9], 0.78%.
As to `COc1cc(C)c(NC(=O)CN(C)C)cc1Nc1nc(Nc2cccc(F)c2C(N)=O)c2cc[nH]c2n1`, the inhibition in [1] stood at 35%; in assay [2], 1.99%; in assay [3], 0.89%; in assay [4], 0.73%; in assay [5], 3.1%; in assay [6] it was 3.56%. Moreover, the figures for the inhibition in [7], in assay [8] and in assay [9] were -0.37%, 1.38% and -0.27%, respectively.
For `CCc1cccc(NC(=O)Nc2ccc(Oc3ccc4nc(NC(=O)OC)[nH]c4c3)cc2)c1`, the inhibition in assay [1] was -5.23%; in assay [2], 6.75%; in assay [10], 1.42%; in assay [3], -0.49%; in assay [4], -1.61%; in assay [5], -2.74%. Moreover, the inhibition in assay [6] is -3.85%; in assay [7], 1.69%; in assay [8], 0.31%; in [9] it was 1.5%.
In the case of `c1cnn2ncc(-c3ccnc(Nc4ccc5c(c4)OCCO5)n3)c2c1`, the inhibition in [1] worked out at 3.76%; in assay [2] it was 1.81%; in assay [10], 1.89%; in assay [3], 2.05%; in [4] it was 2.24%; in [5] it was 3.74%. For the same compound, the inhibition in assay [6] came out at 3.81%; in assay [7], 4.18%; in assay [8] it was 24.3%; in assay [9] it was 5.06%.
